Measurements taken from PubChem BioAssay.
Calls of active or inactive are those of the source.

Experiments:
[1] = binders of probe aFSTL3 on microarray, primary screen, stem cell growth factor project, biochemical, small-molecule microarray, fluorescence 635/667 (AID 1064); conditions: higher = more signal;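 note: measures binding of the biotinylated anti-FSTL3 antibody to printed compounds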
[2] = binders from COS7 lysate, DM2A8 probe, primary screen, torsin A project, cell lysate, small-molecule microarray, fluorescence 635/667 (AID 1065); conditions: higher = more signal, COS7 lysate expressing mutant human TOR1A
[3] = binders of probe aFGF2 on microarray, primary screen, stem cell growth factor project, biochemical, small-molecule microarray, fluorescence 635/667 (AID 1067); conditions: higher = more signal;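 note: measures binding of biotinylated aFGF2 protein to printed compounds on slides; z-score merges feature fluorescence and signal-to-noise across triplicate slides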
[4] = binders of probe aFGF10 on microarray, primary screen, stem cell growth factor project, biochemical, small-molecule microarray, fluorescence 635/667 (AID 1071); conditions: higher = more signal;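 note: score merges 667 nm spot intensity and signal to noise from triplicate slides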
[5] = target: Neurogenic locus notch homolog protein 2 (Homo sapiens) (UniProt Q04721); assay: Notch2 binders on small-molecule microarrays, primary screen, biochemical, small-molecule microarray, 635 nm fluorescence, stem cell growth factors (AID 1073); conditions: Notch2 binding, higher = more signal
Sequence of Neurogenic locus notch homolog protein 2 (Homo sapiens) (Q04721 whole entry, looked up, canonical isoform): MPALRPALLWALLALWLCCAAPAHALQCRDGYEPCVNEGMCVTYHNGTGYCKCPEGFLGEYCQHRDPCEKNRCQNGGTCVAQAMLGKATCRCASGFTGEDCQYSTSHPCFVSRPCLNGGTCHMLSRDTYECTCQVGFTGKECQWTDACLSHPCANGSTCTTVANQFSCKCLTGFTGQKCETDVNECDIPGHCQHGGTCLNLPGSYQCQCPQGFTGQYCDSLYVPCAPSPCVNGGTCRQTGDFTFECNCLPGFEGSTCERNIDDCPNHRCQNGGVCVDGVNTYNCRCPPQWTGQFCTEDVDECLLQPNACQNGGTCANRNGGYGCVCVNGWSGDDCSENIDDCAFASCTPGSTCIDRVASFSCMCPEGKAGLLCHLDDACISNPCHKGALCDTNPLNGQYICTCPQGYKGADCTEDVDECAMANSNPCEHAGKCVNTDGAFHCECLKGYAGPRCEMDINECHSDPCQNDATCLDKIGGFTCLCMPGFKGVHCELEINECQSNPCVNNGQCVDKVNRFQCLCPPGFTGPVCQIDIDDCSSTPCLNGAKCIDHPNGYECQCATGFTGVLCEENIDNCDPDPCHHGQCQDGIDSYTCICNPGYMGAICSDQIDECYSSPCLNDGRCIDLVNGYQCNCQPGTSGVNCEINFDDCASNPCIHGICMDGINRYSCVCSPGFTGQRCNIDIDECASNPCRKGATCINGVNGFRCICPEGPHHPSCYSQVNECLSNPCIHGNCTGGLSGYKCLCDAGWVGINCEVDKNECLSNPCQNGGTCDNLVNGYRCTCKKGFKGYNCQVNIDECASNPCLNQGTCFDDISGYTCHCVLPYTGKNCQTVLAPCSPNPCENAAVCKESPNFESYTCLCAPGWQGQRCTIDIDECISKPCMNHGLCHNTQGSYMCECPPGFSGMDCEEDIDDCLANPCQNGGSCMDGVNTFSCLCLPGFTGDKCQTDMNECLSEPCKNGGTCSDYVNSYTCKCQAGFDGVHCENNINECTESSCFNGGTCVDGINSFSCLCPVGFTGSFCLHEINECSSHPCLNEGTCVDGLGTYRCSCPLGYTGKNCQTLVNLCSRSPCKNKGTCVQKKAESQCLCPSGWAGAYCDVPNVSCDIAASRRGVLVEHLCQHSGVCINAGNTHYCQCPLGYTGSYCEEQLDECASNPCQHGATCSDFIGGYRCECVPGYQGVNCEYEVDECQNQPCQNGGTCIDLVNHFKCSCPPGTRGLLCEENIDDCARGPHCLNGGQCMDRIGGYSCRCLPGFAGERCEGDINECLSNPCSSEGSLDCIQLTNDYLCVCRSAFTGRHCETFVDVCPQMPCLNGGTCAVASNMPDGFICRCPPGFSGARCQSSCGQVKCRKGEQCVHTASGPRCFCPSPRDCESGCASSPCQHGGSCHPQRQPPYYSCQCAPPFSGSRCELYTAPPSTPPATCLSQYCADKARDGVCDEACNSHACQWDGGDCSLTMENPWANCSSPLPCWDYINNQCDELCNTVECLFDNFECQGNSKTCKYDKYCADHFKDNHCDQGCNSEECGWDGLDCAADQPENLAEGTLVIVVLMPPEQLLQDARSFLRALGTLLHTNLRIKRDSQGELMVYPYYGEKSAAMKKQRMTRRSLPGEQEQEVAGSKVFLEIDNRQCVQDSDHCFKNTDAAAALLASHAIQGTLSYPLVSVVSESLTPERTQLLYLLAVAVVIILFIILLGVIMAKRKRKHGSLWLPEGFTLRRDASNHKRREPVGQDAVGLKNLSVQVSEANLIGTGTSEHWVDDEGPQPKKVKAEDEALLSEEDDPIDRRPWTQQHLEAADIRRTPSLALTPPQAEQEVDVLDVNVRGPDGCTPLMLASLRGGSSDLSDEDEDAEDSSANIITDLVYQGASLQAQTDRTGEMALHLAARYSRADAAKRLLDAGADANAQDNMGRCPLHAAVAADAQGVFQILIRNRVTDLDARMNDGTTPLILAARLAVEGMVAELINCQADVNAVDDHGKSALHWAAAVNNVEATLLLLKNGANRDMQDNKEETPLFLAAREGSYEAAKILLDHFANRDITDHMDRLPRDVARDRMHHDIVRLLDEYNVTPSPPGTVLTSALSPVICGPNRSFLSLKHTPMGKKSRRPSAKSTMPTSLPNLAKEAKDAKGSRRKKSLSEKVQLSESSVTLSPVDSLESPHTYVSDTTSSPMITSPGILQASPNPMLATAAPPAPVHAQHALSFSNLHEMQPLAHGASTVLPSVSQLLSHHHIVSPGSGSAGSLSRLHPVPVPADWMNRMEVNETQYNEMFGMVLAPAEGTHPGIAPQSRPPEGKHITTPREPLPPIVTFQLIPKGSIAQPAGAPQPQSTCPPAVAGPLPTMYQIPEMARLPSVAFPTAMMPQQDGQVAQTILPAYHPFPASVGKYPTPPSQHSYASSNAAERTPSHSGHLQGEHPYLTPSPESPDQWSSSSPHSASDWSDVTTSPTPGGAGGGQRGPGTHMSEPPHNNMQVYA

[6] = target: Pro-neuregulin-1, membrane-bound isoform (Homo sapiens) (UniProt Q02297); assay: NRG1 binders on small-molecule microarrays, primary screen, psychiatric disease protein project, biochemical, small-molecule microarray, fluorescence 635/667 (AID 1075); conditions: NRG1 binding, 635 nm fluorescence, higher = more signal;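 note: score combines 667 nm spot fluorescence with signal to noise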
Sequence of Pro-neuregulin-1, membrane-bound isoform (Homo sapiens) (Q02297 whole entry, looked up, the tested form may be a part, canonical isoform): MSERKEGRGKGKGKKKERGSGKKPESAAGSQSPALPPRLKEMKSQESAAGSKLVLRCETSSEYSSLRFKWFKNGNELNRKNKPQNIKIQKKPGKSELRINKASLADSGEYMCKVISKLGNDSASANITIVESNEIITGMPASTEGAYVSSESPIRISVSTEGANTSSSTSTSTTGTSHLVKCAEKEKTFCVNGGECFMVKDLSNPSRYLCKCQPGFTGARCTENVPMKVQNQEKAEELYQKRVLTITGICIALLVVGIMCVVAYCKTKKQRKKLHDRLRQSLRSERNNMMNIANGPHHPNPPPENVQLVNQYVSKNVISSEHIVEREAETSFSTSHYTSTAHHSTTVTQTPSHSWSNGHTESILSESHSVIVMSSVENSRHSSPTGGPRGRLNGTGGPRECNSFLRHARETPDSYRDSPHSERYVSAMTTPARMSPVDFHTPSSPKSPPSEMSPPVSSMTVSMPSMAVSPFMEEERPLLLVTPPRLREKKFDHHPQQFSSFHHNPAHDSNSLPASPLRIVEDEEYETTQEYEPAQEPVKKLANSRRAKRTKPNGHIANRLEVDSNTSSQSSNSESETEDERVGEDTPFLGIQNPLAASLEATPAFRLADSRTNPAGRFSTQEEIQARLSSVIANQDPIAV

[7] = tested on: Neuregulin-1 EGF-like domain; assay: binders of neuregulin-1 EGF-like domain, primary screen, biochemical, small-molecule microarray, 635 nm fluorescence (AID 1081); conditions: small-molecule microarray binding, higher = more signal;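 note: binding of the protein to compounds printed on small-molecule microarray slides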
[8] = FRG1 promoter luciferase signal modulators, primary screen, FRG1 inhibition for FSHD, cell-based, C2C12 myotubes, firefly/Renilla luciferase, luminescence (AID 1084); conditions: higher = more signal, called active from +8 up or from −8 down
[9] = binders of probe aFST on microarray, primary screen, stem cell growth factor project, biochemical, small-molecule microarray, fluorescence 635/667 (AID 1086); conditions: higher = more signal;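 note: score merges 667 nm fluorescence with signal-to-noise of each printed compound spot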
[10] = binders of probe aHhip on microarray, primary screen, stem cell growth factor project, biochemical, small-molecule microarray, fluorescence 635/667 (AID 1087); conditions: higher = more signal;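 note: score merges spot fluorescence at 667nm with spot signal to noise ratio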
[11] = tested on: PRMT1 (protein arginine N-methyltransferase 1); assay: PRMT1 binders on small-molecule microarrays, primary screen, biochemical, small-molecule microarray, 635 nm fluorescence (AID 1088); conditions: small-molecule microarray binding, higher = more signal;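 note: binding of Prmt1 protein to compounds spotted on small-molecule microarray slides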
[12] = yeast growth modulation, basal conditions, primary screen, YJM789 clinical isolate, OD600, 24 h (AID 1089);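 note: growth of clinical yeast isolate S. cerevisiae YJM 789 seeded 1000 cells per well; test concentration not given here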; conditions: S. cerevisiae YJM789 growth, higher = more signal, called active from +8 up or from −8 down
[13] = fission yeast growth modulation, primary screen, strain 972, OD600, 24 h, no modulator (AID 1090);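 note: basal condition with compound alone and no growth modifier present; test concentration not given here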; conditions: S. pombe 972 growth, higher = more signal, called active from +8 up or from −8 down
[14] = S. cerevisiae growth modulation with rapamycin, primary screen, strain BY4716, OD600, 96 h (AID 1091); conditions: higher = more signal, called active from +8 up or from −8 down; note: test concentration not given here
[15] = target: Torsin-1A-interacting protein 2 (Homo sapiens) (UniProt Q8NFQ8); assay: LULL1 binders on small-molecule microarray, primary screen, cell lysate, human LULL1 lysate, 635/667 nm fluorescence (AID 1092); conditions: hLULL1 lysate binding, 635 nm fluorescence, higher = more signal;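 note: probe is lysate of COS7 cells overexpressing human LULL1; score merges per-feature 667 nm fluorescence with signal-to-noise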
Sequence of Torsin-1A-interacting protein 2 (Homo sapiens) (Q8NFQ8 whole entry, looked up): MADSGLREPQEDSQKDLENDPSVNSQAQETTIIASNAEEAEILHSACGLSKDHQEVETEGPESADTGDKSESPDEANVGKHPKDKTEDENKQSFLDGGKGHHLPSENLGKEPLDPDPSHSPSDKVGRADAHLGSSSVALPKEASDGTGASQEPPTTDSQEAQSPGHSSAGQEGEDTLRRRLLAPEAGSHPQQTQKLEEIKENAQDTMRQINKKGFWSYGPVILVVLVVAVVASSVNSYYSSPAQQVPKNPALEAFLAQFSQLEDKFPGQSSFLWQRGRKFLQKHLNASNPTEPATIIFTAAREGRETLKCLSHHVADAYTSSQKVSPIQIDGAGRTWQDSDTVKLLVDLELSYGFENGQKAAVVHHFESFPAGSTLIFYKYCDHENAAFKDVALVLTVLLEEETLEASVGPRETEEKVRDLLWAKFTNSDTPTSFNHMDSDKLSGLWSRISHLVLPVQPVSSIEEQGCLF

[16] = E. coli growth modulation, two-sided OD650, primary screen, E. coli filamentation project, strain DRC41, 24 h (AID 1093); conditions: OD650, 24 h, higher = more signal, called active from +8 up or from −8 down;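 note: MC1000 strain lacking acrAB efflux and sulA so SOS filamentation is blocked; test concentration not given here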
[17] = small-molecule microarray binders of probe aLefty2, primary screen, biochemical, biotinylated probe, 635/667 nm fluorescence (AID 1094); conditions: higher = more signal;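 note: score merges spot fluorescence near 667 nm with spot signal-to-noise ratio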
[18] = tested on: Noggin (protein binding on small-molecule microarray); assay: Noggin binders on small-molecule microarray, primary screen, biochemical, 635/667 nm fluorescence (AID 1095); conditions: 635 nm fluorescence, higher = more signal;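 note: score merges 667 nm feature fluorescence with signal to noise over triplicate slides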
[19] = target: Neurogenic locus notch homolog protein 3 (Homo sapiens) (UniProt Q9UM47); assay: NOTCH3 binders on small-molecule microarray, primary screen, biochemical, 635/667 nm fluorescence (AID 1096); conditions: NOTCH3 binding, 635 nm fluorescence, higher = more signal
[20] = small-molecule microarray binders of probe aEGFR, primary screen, biochemical, biotinylated probe, 635/667 nm fluorescence (AID 1097); conditions: higher = more signal;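 note: probe is a biotinylated anti-EGFR antibody binding compounds printed on slides; score combines fluorescence near 667 nm and signal to noise of each spot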

Row | SMILES | composite z-score [1] | composite z-score [2] | composite z-score [3] | composite z-score [4] | composite z-score [5] | composite z-score [6] | composite z-score [7] | z-score [8] | composite z-score [9] | composite z-score [10] | composite z-score [11] | z-score [12] | z-score [13] | z-score [14] | composite z-score [15] | z-score [16] | composite z-score [17] | composite z-score [18] | composite z-score [19] | composite z-score [20]
1 | O=C1NCC(=O)N2[C@@H]1C[C@@H](C(=O)O)[C@H]2c1ccc(O)cc1 | 0.257 | 0.433 | 0.0121 | 0.593 | -0.218 | 1.81 | 1.39 | 4.94 (inactive) | 0.0816 | -0.0618 | 1.56 | 0.442 (inactive) | -0.498 (inactive) | 0.318 (inactive) | 2.6 | 0.984 (inactive) | 0.0875 | 1.44 | 1.08 | -0.326
2 | C[C@]1(C(=O)NC2CC2)c2ccccc2C(=O)N(Cc2ccc(OC(F)(F)F)cc2)[C@H]1c1ccc(CO)cc1 | 0.652 | 0.179 | -0.0642 | -0.366 | -1.02 | -0.47 | 0.745 | -1.68 (inactive) | 0.0221 | -0.111 | -0.613 | -0.352 (inactive) | -0.0814 (inactive) | -0.439 (inactive) | 1.77 | 0.735 (inactive) | -0.128 | -0.221 | -0.943 | -0.169
3 | CN1C(=O)C2C=CC(C(O)C3CCCCC3)N(N3CCCCC3)C2C1=O (stereo not given) | -0.0863 | 1.54 | 0.156 | 0.644 | 1.52 | 1.51 | 1.23 | 0.573 (inactive) | 1.01 | 0.398 | 1.56 | 0.823 (inactive) | 0.788 (inactive) | 0.884 (inactive) | 2.45 | -0.593 (inactive) | 0.25 | 0.684 | 1.07 | 0.0939
